According to PubChem BioAssay:
For part of these data: Results with a measured potency or affinity are listed apart. Calls of active or inactive are those of the source.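 The calls were made as follows, unless noted: active = primary screen hit whose fluorescence ratio, in both repeats, exceeds the weak agonist control mean by 3 SD; inactive = the rest.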

Key:
[1] = system: TRPC4 beta (transient receptor potential cation channel C4), mouse; assay: activators of mouse TRPC4 channel, confirmation, cell-based, Fluo4 calcium, HEK293 TRPC4beta/mu-opioid, duplicates, 10 µM (AID 2426;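 active = fluorescence ratio normalized to control raised more than 50% in primary screen plus both repeat runs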); settings: Fluo4 calcium fluorescence, at 10 µM; active compounds read high
[2] = system: transient receptor potential cation channel C4 beta (TRPC4), mouse; assay: activators of mouse TRPC4 channel, confirmation, cell-based, second round, Fluo4, HEK293 TRPC4beta/mu-opioid, 1 µM (AID 2461;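 active = primary screen active and over 50% activation in each of two duplicate runs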); settings: Fluo4 calcium fluorescence, at 1 µM; active compounds read high
[3] = system: TRPC4 (transient receptor potential cation channel C4 beta), mouse; assay: positive allosteric modulators of mouse TRPC4, confirmation, cell-based, second round, Fluo-4, HEK293 TRPC4beta/mu-opioid, 1 µM (AID 2554); settings: DAMGO EC20, Fluo-4 calcium flux, at 1 µM; active compounds read high
[4] = system: TRPC4 beta (transient receptor potential cation channel C4), mouse; assay: positive allosteric modulators of mouse TRPC4, confirmation, cell-based, Fluo-4, HEK293 TRPC4beta/mu-opioid (AID 2555;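 active = primary screen hit whose calcium fluorescence ratio, in both repeats, exceeds the weak agonist control mean by 3 SD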); settings: DAMGO EC20, Fluo-4 calcium flux, at 10 µM; active compounds read high
[5] = biological target: Short transient receptor potential channel 4 (Mus musculus) (UniProt Q9QUQ5); assay: inhibitors of mouse TRPC4 channel, confirmation, cell-based, Fluo4, HEK293 TRPC4beta/mu-opioid (AID 2636;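 active = calcium signal cut by more than 3 SD below the full-agonist control yet still positive, in both repeats and the earlier primary screen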); settings: DAMGO, Fluo4 calcium flux, at 10 µM; active compounds read high
[6] = biological target: Short transient receptor potential channel 4 (Mus musculus) (UniProt Q9QUQ5); assay: inhibitors of mouse TRPC4 channel, confirmation, cell-based, second round, Fluo4, HEK293 TRPC4beta/mu-opioid, 1 µM (AID 2637;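 active = calcium signal ratio cut to more than 3 SD under the fully stimulated control mean yet still positive, in both repeats and the primary screen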;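 as to inhibition: percent of integrated ratio relative to wells lacking test compound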); settings: Fluo4 calcium flux, DAMGO, at 1 µM; active compounds read high
[7] = biological target: Short transient receptor potential channel 4 (Mus musculus) (UniProt Q9QUQ5); assay: mouse TRPC4 channel activators, dose response, cell-based, HEK293 TRPC4/mu-opioid, Fluo-4 calcium (AID 434937;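 active = primary screen activator hit with a dose response curve and TRPC4 channel activation at any tested dose; inactive = no activation, no dose response, or not a primary hit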)
[8] = biological target: Short transient receptor potential channel 4 (Mus musculus) (UniProt Q9QUQ5); assay: TRPC4 positive allosteric modulators, dose response, cell-based, HEK293 TRPC4/mu-opioid, Fluo-4 calcium, EC20 DAMGO (AID 434941;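 active = earlier screen potentiator hit that boosts the TRPC4 ion channel at some dose, with a dose response; inactive = no potentiation, no dose response, or not a prior hit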;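 also: calcium entry triggered by an EC20 dose of DAMGO at the co-expressed mu-opioid receptor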)
[9] = biological target: Short transient receptor potential channel 6 (Mus musculus) (UniProt Q61143); assay: inhibition of mouse TRPC6 channel, confirmation, selectivity assay for TRPC4 inhibitor project, cell-based, HEK293, membrane potential dye, duplicate (AID 434948;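 active = active in primary screen and both duplicates, each dropping signal beyond three positive-control SD with fluorescence still positive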); settings: HEK293 TRPC6, membrane potential dye fluorescence, at 10 µM, stimulated with maximal-effect acetylcholine; active compounds read high
[10] = biological target: Short transient receptor potential channel 6 (Mus musculus) (UniProt Q61143); assay: activation of mouse TRPC6 channel, confirmation, selectivity assay for TRPC4 activator project, cell-based, HEK293, membrane potential dye, duplicate (AID 434950;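 active = membrane potential signal rise above negative control mean plus 3 SD in both duplicates, also active in the earlier TRPC4 screen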); settings: HEK293 TRPC6, membrane potential fluorescence, at 10 µM; active compounds read high
[11] = biological target: Short transient receptor potential channel 6 (Mus musculus) (UniProt Q61143); assay: TRPC6 potentiation by TRPC4 potentiator hits, confirmation, selectivity assay for TRPC4 potentiator project, HEK293 cells, membrane potential dye, duplicate (AID 434952;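 active = compound raising the membrane signal above positive-control mean plus 3 SD in both repeats, and a primary screen hit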); settings: HEK293 TRPC6, membrane potential dye fluorescence, at 10 µM, maximal acetylcholine added after compound; active compounds read high
[12] = biological target: Short transient receptor potential channel 4 (Mus musculus) (UniProt Q9QUQ5); assay: calcium flux activators in TRPC4/5HT1a cells, counter-screen for TRPC4 activator project, cell-based, second counter screen, HEK293 TRPC4/5HT1a, Fluo-4 (AID 434977;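 active = calcium signal rise above buffer-control mean plus 5 SD in both duplicates, and also a hit in the primary screen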); settings: Fluo-4 calcium flux, at 10 µM; active compounds read high
[13] = calcium flux inhibitors in TRPC4/5HT1a cells, confirmation, counter-screen for TRPC4 inhibitor project, cell-based, second counter screen, HEK293 TRPC4/5HT1a, Fluo-4 (AID 434978;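 active = primary screen active whose calcium signal fell more than 3 SD beyond the full-serotonin control mean in both duplicate plates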;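 as to outcome: serotonin given first at submaximal then at maximal dose after compound preincubation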); settings: Fluo-4 calcium flux, at 10 µM, serotonin added to trigger calcium flux; active compounds read high
[14] = system: TRPC4 (mouse), co-expressed with 5HT1a in HEK293; assay: calcium flux potentiators in TRPC4/5HT1a cells, confirmation, counter-screen for TRPC4 potentiator project, cell-based, second counter screen, HEK293 TRPC4/5HT1a, Fluo-4 (AID 434979;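 active = signal rise over 3 SD above mean of control wells given weak agonist, in both repeats and first screen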); settings: Fluo-4 calcium flux, at 10 µM, serotonin added at its EC20 dose; active compounds read high
[15] = calcium flux activation in mu-opioid HEK293 cells, confirmation, counter-screen for TRPC4 activator project, cell-based, HEK293 mu-opioid receptor line (AID 449723;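 active = hit in primary screen, with calcium signal over 5 SD above buffer well mean in both duplicates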;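 also: counter screen cells carry the mu-opioid receptor alone and lack TRPC4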); settings: Fluo-4 calcium fluorescence, at 10 µM; active compounds read high
[16] = calcium flux enhancement in mu-opioid HEK293 cells, confirmation, counter-screen for TRPC4 allosteric potentiator project, cell-based, HEK293 mu-opioid receptor line (AID 449724;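 active = calcium signal rise more than 3 SD above the low-dose agonist control mean, in both duplicate plates and the primary screen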); settings: Fluo-4 calcium flux, at 10 µM, compound added before EC20 DAMGO stimulus; active compounds read high

Chain of Short transient receptor potential channel 4 (Mus musculus) (Q9QUQ5 whole entry, looked up): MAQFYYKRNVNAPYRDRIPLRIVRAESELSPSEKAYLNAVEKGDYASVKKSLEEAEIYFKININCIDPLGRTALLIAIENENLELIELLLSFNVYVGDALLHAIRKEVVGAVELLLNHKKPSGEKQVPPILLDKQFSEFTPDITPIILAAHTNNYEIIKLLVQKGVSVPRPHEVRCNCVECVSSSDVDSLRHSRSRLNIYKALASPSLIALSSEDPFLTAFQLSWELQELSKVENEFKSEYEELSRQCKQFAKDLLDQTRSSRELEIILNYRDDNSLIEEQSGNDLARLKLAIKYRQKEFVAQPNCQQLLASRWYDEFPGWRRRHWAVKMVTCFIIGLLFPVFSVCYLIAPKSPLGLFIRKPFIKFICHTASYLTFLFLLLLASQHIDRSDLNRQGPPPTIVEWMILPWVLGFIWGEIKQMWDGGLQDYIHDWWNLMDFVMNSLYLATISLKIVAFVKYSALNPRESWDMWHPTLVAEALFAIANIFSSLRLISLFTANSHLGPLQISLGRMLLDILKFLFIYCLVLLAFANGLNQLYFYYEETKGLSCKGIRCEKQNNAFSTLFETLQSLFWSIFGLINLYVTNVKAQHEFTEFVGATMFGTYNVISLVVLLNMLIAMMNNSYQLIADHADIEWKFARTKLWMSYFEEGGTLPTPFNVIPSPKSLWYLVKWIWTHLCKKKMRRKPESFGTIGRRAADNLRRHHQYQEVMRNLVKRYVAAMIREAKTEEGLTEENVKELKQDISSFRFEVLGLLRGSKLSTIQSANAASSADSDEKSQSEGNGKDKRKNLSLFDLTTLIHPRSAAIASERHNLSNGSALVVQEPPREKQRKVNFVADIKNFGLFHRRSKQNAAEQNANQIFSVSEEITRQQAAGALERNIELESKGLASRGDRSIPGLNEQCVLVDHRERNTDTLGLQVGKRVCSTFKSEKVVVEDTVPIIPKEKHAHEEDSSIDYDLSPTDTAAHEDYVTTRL
Chain of Short transient receptor potential channel 6 (Mus musculus) (Q61143 whole entry, looked up): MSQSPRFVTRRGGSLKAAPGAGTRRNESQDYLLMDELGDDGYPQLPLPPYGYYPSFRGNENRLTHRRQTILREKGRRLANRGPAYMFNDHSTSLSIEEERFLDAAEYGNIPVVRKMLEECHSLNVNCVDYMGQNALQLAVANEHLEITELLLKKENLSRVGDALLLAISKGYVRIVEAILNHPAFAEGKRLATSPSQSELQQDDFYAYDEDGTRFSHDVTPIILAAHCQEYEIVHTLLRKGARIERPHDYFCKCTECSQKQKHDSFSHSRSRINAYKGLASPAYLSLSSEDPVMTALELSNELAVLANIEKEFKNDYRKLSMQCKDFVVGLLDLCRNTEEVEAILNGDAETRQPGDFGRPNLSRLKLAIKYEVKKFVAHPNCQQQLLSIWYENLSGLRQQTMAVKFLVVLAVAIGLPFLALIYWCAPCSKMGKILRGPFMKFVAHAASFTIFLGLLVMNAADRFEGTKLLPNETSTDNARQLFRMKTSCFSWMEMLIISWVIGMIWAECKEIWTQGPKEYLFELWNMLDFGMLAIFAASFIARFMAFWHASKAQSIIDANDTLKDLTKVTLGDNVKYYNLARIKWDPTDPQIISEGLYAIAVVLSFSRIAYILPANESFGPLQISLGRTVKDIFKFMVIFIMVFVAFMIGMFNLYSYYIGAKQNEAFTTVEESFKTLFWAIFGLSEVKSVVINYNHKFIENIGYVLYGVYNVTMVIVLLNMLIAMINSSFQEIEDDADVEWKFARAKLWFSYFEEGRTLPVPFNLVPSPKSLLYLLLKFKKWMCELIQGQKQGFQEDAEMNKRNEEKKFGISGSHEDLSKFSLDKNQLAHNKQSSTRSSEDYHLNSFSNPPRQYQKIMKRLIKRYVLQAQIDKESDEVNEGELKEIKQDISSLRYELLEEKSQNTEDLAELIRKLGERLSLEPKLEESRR

Structure (SMILES)	outcome [1]	outcome [2]	outcome [3]	outcome [4]	inhibition [5]	inhibition [6]	outcome [7]	outcome [8]	inhibition [9]	outcome [10]	outcome [11]	outcome [12]	inhibition [13]	outcome [14]	outcome [15]	outcome [16]	outcome [9]	outcome [13]	outcome [6]	potentiation [4]
Cc1cccc(Cn2c(C(C)(C)C)cc3cccnc32)c1	inactive	inactive	inactive	inactive	95% (active)	72% (active)	inactive	inactive	59.5% (active)	inactive	inactive	inactive	19.4% (active)	inactive	inactive	inactive	–	–	–	–
CCCCCn1c2c(c(=N)c3ccccc31)CCC2	inactive	inactive	inactive	inactive	96% (active)	75% (active)	inactive	inactive	1.5% (active)	inactive	inactive	inactive	13.9% (active)	inactive	inactive	inactive	–	–	–	–
Cc1ccc2cc(CN(CCCN3CCOCC3)C(c3nnnn3Cc3ccco3)C(C)C)c(=O)[nH]c2c1C (stereo not given)	inactive	inactive	inactive	inactive	98% (active)	72% (active)	inactive	inactive	–	inactive	inactive	inactive	–	inactive	inactive	inactive	inactive	inactive	–	–
CCN(CC)Cc1cc(CCNC(=O)c2ccc(Cl)cc2)ccc1O	inactive	inactive	inactive	inactive	97% (active)	75% (active)	inactive	inactive	–	inactive	inactive	inactive	31.2% (active)	inactive	inactive	inactive	inactive	–	–	–
O=C(Nc1ccccc1N1CCN(C(=O)c2ccccc2)CC1)c1ccc(Br)o1	inactive	inactive	inactive	inactive	82% (active)	57% (active)	inactive	inactive	–	inactive	inactive	inactive	31.6% (active)	inactive	inactive	inactive	inactive	–	–	–
COC(=O)c1cccc(Nc2c3c(nc4ccccc24)CCC3)c1	inactive	inactive	inactive	inactive	96% (active)	–	inactive	inactive	–	inactive	inactive	inactive	30.4% (active)	inactive	inactive	inactive	inactive	–	inactive	–
c1ccc2c(c1)nnn2-c1ncnc2sc3c(c12)CCCC3	inactive	inactive	inactive	inactive	71% (active)	–	inactive	inactive	–	inactive	inactive	inactive	21.8% (active)	inactive	inactive	inactive	inactive	–	inactive	–
CC1(C)CC(NC(=O)c2cc(COc3cccc(C(F)(F)F)c3)on2)CCO1 (stereo not given)	inactive	inactive	inactive	inactive	90% (active)	–	inactive	inactive	–	inactive	inactive	inactive	25.2% (active)	inactive	inactive	inactive	inactive	–	inactive	–
CCn1cc(CN2CCCC(CO)(Cc3cccc(Cl)c3)C2)cn1 (stereo not given)	inactive	inactive	inactive	inactive	94% (active)	–	inactive	inactive	–	inactive	inactive	inactive	38.8% (active)	inactive	inactive	inactive	inactive	–	inactive	–
COc1ncnc2sc3c(c12)CCCC3	inactive	inactive	inactive	inactive	93% (active)	–	inactive	inactive	–	inactive	inactive	inactive	–	inactive	inactive	inactive	inactive	inactive	inactive	–
CCOc1ccc(Br)cc1/C=N/O	inactive	inactive	inactive	inactive	90% (active)	–	inactive	inactive	27.5% (active)	inactive	inactive	inactive	29.2% (active)	inactive	inactive	inactive	–	–	inactive	–
COc1cc(/C=C2\SC(=S)N(NS(=O)(=O)c3ccc(C)cc3)C2=O)cc(OC)c1OC	inactive	inactive	inactive	inactive	95% (active)	–	inactive	inactive	–	inactive	inactive	inactive	34.5% (active)	inactive	inactive	inactive	inactive	–	inactive	–
N#Cc1c(-c2cccs2)nc(SCc2ccc(Cl)cc2)[nH]c1=O	inactive	inactive	inactive	–	99% (active)	40% (active)	inactive	inactive	–	inactive	inactive	inactive	11.9% (active)	inactive	inactive	inactive	inactive	–	–	15% (active)
C=CCOc1ccc(Br)cc1CNC(C)(C)CO	inactive	inactive	inactive	inactive	94% (active)	39% (active)	inactive	inactive	–	inactive	inactive	inactive	24.1% (active)	inactive	inactive	inactive	inactive	–	–	–
CC(C)=CCCC(C)CN1CCC(n2nccc2NC(=O)C2CCCC2)CC1 (stereo not given)	inactive	inactive	inactive	inactive	99% (active)	63% (active)	inactive	inactive	–	inactive	inactive	inactive	38% (active)	inactive	inactive	inactive	inactive	–	–	–
